The record followed here is PubChem BioAssay (NCI).

Test systems include SR leukemia; RPMI-8226 leukemia; OVCAR-8 ovarian; OVCAR-5 ovarian; OVCAR-4 ovarian; SK-OV-3 ovarian; IGROV1 ovarian; HS 578T breast; NCI/ADR-RES ovarian; T-47D breast; BT-549 breast; MDA-MB-435 melanoma; SW-620 colon; MCF7 breast; HCT-116 colon; HCC-2998 colon; KM12 colon.
Test in all cases: NCI-60 one-dose screen, 48 h (100 = growth as untreated, 0 = no growth, -100 = all killed)
Holding throughout (conditions): 10 µM unless noted

Structures are written as SMILES. The panel holds about 83,000 compounds, 20% with a hit somewhere; the sample as a whole holds those more often.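 Negative percent growth values reflect cell death: -40 means 40% of the cells present at the start died, and -100 means all died.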 A number with no mark means an inactive call. Activity calls are given as the source filed them. Rule for the calls: active = growth percent below 10; inactive = the rest.

In the case of `CNCc1cccc2c1OCCCCCCC(C)(O)CC(C)(C)S(=O)(=O)c1ccc(cc1)-c1cnc(N)c(n1)C(=O)N2` (stereo not drawn), the growth is -36.6% (active) with SR leukemia; -41.9% (active) in the assay with RPMI-8226 leukemia; 55.3% with OVCAR-8 ovarian; 55.9% in the assay with OVCAR-5 ovarian; 30.3% in the assay with OVCAR-4 ovarian; 38.1% in the assay on SK-OV-3 ovarian. Moreover, the growth in the assay with IGROV1 ovarian is 3.36% (active); with HS 578T breast, 24.1%; in the assay with NCI/ADR-RES ovarian it was 43.2%; with T-47D breast, 56.1%; in the assay with BT-549 breast, 27.9%; in the assay with MDA-MB-435 melanoma it was -85.6% (active). The growth is 5.13% (active) with SW-620 colon; -58.1% (active) in the assay on MCF7 breast; -82.3% (active) in the assay with HCT-116 colon; -6.01% (active) in the assay on HCC-2998 colon; -68.1% (active) in the assay with KM12 colon.
With `CC[C@H](CO)Nc1ccc2ncc(C#Cc3cncc(C(=O)Nc4ccc(CN5CCN(C)CC5)c(C(F)(F)F)c4)c3)n2n1`, the growth in the assay with SR leukemia is -42.9% (active); with RPMI-8226 leukemia, -44.8% (active); in the assay on OVCAR-8 ovarian, -58.1% (active); with OVCAR-5 ovarian it was -38.1% (active); in the assay on OVCAR-4 ovarian, -47.7% (active); with SK-OV-3 ovarian, -45.6% (active). Further, the growth in the assay with IGROV1 ovarian is -33.1% (active); in the assay on HS 578T breast, -43.9% (active); in the assay with NCI/ADR-RES ovarian it was 54.3%; in the assay with T-47D breast, -69.5% (active); with BT-549 breast it was -97.4% (active); with MDA-MB-435 melanoma, -91.4% (active). Further, the growth in the assay on SW-620 colon is -50.8% (active); with MCF7 breast, -73.1% (active); in the assay with HCT-116 colon, -94.3% (active); with HCC-2998 colon, -59.4% (active); with KM12 colon, -61.9% (active).
With `COC(=O)c1[nH]nc2c1C1(C(=O)N(C)c3ccccc31)C(C#N)=C(N)O2` (stereo not drawn), the growth with SR leukemia is 113%; with RPMI-8226 leukemia, 104%; in the assay with OVCAR-8 ovarian it was 102%; in the assay on OVCAR-5 ovarian, 103%; in the assay on OVCAR-4 ovarian it was 97.7%; in the assay with SK-OV-3 ovarian it was 98.3%. For the same molecule, the growth in the assay with IGROV1 ovarian was 105%; in the assay on HS 578T breast it was 99.7%; in the assay with NCI/ADR-RES ovarian, 99.7%; with T-47D breast it was 108%; in the assay with BT-549 breast it was 133%; in the assay on MDA-MB-435 melanoma, 99.9%. Besides, the growth was 93% in the assay with SW-620 colon; 89.6% in the assay on MCF7 breast; 101% in the assay with HCT-116 colon; 104% with HCC-2998 colon; 103% with KM12 colon.
Take `CC1=N[C@@H]2CN(C(=O)OC(C)(C)C)C[C@@H]2n2c1cc1ccccc1c2=O`: the growth in the assay with SR leukemia is 99.9%; in the assay with RPMI-8226 leukemia, 101%; in the assay with OVCAR-8 ovarian, 101%; with OVCAR-5 ovarian, 107%; in the assay on OVCAR-4 ovarian, 107%; in the assay with SK-OV-3 ovarian, 92.5%. The growth in the assay with IGROV1 ovarian was 107%; in the assay on HS 578T breast, 101%; with NCI/ADR-RES ovarian it was 100%; in the assay with T-47D breast it was 98.8%; in the assay with BT-549 breast, 144%; with MDA-MB-435 melanoma, 108%. Also, the growth is 107% with SW-620 colon; 95.6% with MCF7 breast; 103% in the assay on HCT-116 colon; 107% in the assay on HCC-2998 colon; 97.5% with KM12 colon.
Consider `Cc1ccc2c(c1)C(=O)/C(=C/c1cccc(F)c1)S2`, for which the growth in the assay on SR leukemia was 101%; with RPMI-8226 leukemia it was 84.6%; in the assay with OVCAR-8 ovarian, 103%; in the assay with OVCAR-5 ovarian, 105%; in the assay on OVCAR-4 ovarian it was 99.7%; in the assay with SK-OV-3 ovarian it was 99%. Besides, the growth with IGROV1 ovarian was 97.7%; in the assay on HS 578T breast it was 104%; in the assay with NCI/ADR-RES ovarian, 109%; in the assay on T-47D breast, 101%; in the assay on BT-549 breast, 134%; with MDA-MB-435 melanoma it was 98.1%. Also, the growth is 105% in the assay with SW-620 colon; 73.7% with MCF7 breast; 105% in the assay with HCT-116 colon; 113% with HCC-2998 colon; 101% with KM12 colon.
As to `CC1(COc2ccc3ncc(C#Cc4cncc(C(=O)Nc5cccc(C(F)(F)F)c5)c4)n3n2)COC1`, the growth in the assay on SR leukemia was 56.5%; with RPMI-8226 leukemia, 92.7%; with OVCAR-8 ovarian, 81.4%; in the assay with OVCAR-5 ovarian, 81.7%; in the assay with OVCAR-4 ovarian it was 82.1%; in the assay with SK-OV-3 ovarian it was 96.9%. The growth in the assay with IGROV1 ovarian was 62%; in the assay with HS 578T breast, 53.6%; in the assay on NCI/ADR-RES ovarian, 80.3%; with T-47D breast, 78.9%; in the assay with BT-549 breast, 128%; with MDA-MB-435 melanoma, 89.2%. The growth in the assay on SW-620 colon is 69%; in the assay with MCF7 breast, 62.8%; in the assay with HCT-116 colon, 56.4%; with HCC-2998 colon it was 86.9%; with KM12 colon, 21.1%.
With `CNC(=O)c1cc(Oc2ccc3nc(NC(=O)c4cc(N5CCOCC5)cc(C(F)(F)F)c4)sc3c2)ccn1`, the growth with SR leukemia is 27.1%; in the assay on RPMI-8226 leukemia it was 51.6%; in the assay on OVCAR-8 ovarian it was 65.5%; in the assay with OVCAR-5 ovarian, 97.1%; in the assay on OVCAR-4 ovarian, 64.8%; in the assay on SK-OV-3 ovarian, 97.9%. Also, the growth in the assay on IGROV1 ovarian is 99.6%; with HS 578T breast, 79.2%; in the assay with NCI/ADR-RES ovarian, 80.2%; in the assay with T-47D breast, 74.2%; in the assay with BT-549 breast, 88.1%; in the assay with MDA-MB-435 melanoma, 67.8%. Moreover, the growth with SW-620 colon is 107%; in the assay on MCF7 breast it was 75.5%; with HCT-116 colon, 63.1%; with HCC-2998 colon, 114%; in the assay with KM12 colon, 71.3%.
`COc1cc(OC)c(S(N)(=O)=O)cc1C(=O)/C=C/c1ccc(Cl)cc1`: the growth in the assay with SR leukemia is -19.5% (active); with RPMI-8226 leukemia, -5.04% (active); in the assay on OVCAR-8 ovarian, 3% (active); with OVCAR-5 ovarian it was 17.2%; in the assay with OVCAR-4 ovarian it was 49.9%; with SK-OV-3 ovarian, 33.6%. Besides, the growth in the assay with IGROV1 ovarian was 6.66% (active); with HS 578T breast, 13.2%; in the assay with NCI/ADR-RES ovarian, 20%; with T-47D breast, 26.1%; with BT-549 breast, 1.01% (active); with MDA-MB-435 melanoma, 16.7%. Moreover, the growth is -39.9% (active) in the assay with SW-620 colon; 5.69% (active) in the assay with MCF7 breast; 7.77% (active) in the assay with HCT-116 colon; 1.39% (active) with HCC-2998 colon; 1.9% (active) with KM12 colon.
Regarding `CC(O)c1cc2ccccc2c(=O)o1` (stereo not drawn), the growth with SR leukemia is 96.2%; in the assay with RPMI-8226 leukemia, 96.8%; in the assay with OVCAR-8 ovarian, 102%; in the assay with OVCAR-5 ovarian, 103%; in the assay with OVCAR-4 ovarian it was 100%; in the assay on SK-OV-3 ovarian, 99.8%. Moreover, the growth is 107% with IGROV1 ovarian; 103% in the assay on HS 578T breast; 101% with NCI/ADR-RES ovarian; 104% in the assay on T-47D breast; 105% in the assay on BT-549 breast; 96.3% in the assay with MDA-MB-435 melanoma. Besides, the growth in the assay on SW-620 colon is 98.9%; in the assay with MCF7 breast, 91.5%; in the assay with HCT-116 colon, 108%; with HCC-2998 colon, 99.9%; in the assay on KM12 colon it was 106%.
